The values that follow come from the supplement of paper PMC6763611.

Each structure is given as a SMILES string.

The test system of the assay is Plasmodium falciparum NF54. Kind of assay: growth inhibition relative to untreated control; higher = more inhibition. The settings on record: 5 µM; minimal medium (MM); 72 h. The method in brief: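 P. falciparum NF54 ring stages (1% hematocrit, 1% parasitemia, 100 μL/well in 96-well half-area dark plates) were exposed for 72 h at 37 °C to single 5 μM or 1 μM doses of Pathogen Box compounds. The medium was minimal RPMI or minimal RPMI plus chorismate end-products (2.2 μM folate, 7.3 μM pABA, 7.3 μM pHBA, 111 μM tyrosine, 90 μM phenylalanine, tryptophan). Growth inhibition was read by SYBR Green, normalised to untreated controls, with uninfected erythrocytes as background.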
`c1csc(-c2cnc3sc(NCC4CCOCC4)nn23)c1`: the growth inhibition was 95%.

`Cc1nc(-c2cccc(NCc3ccccc3)c2)[nH]c1C`: the growth inhibition worked out at 94.7%.

`O=C1N(Cc2cc3ccccc3s2)CC2CN(Cc3ccccc3)CCN12` (stereo not drawn) returned a growth inhibition of 94.8%.

On to `Cc1cc(NC(=O)c2ccc(Oc3ccc(Cl)cc3O)o2)no1`, for which the growth inhibition amounted to 34.9%.

Take `c1ccc(C[C@@H]2CN(c3nccc(Oc4ccc(-n5ccnc5)cc4)n3)CCN2)cc1`: the growth inhibition worked out at 95.3%.

On to `O=C(NC1CCN(c2ccnc3ccccc23)C1)c1cccc(C(F)(F)F)c1` (stereo not drawn), for which the growth inhibition was 66.7%.

Compound `NC(CC(=O)c1ccc(Cl)cc1Cl)C(Cl)(Cl)Cl` (stereo not drawn) yielded a growth inhibition of 23%.

With `CC(C)n1ncc2c(C(=O)NCC(c3cccs3)N3CCOCC3)cc(-c3ccccc3)nc21` (stereo not drawn), the growth inhibition stood at 14.2%.

As for `NCCC(O)C(=O)N[C@@H]1C[C@H](N)[C@@H](OC2O[C@H](CN)[C@@H](O)[C@H](O)[C@H]2O)[C@H](O)C1OC1O[C@H](CO)[C@@H](O)[C@H](N)[C@H]1O` (stereo partly drawn), the growth inhibition was under 0%.

`COc1ccc(C2(C(=O)Nc3ccc(Br)cc3)CCCC2)cc1` had a growth inhibition of 2.98%.

As for `NCC(c1cccs1)S(=O)(=O)c1ccccc1` (stereo not drawn), the growth inhibition was determined as 4.01%.

Regarding `CC1=NN(c2nc3ccccc3s2)C(=O)C1Cc1cccc2ccccc12` (stereo not drawn), the growth inhibition is under 0%.

As to `COc1ccccc1C(C)NCC(=O)Nc1cc(C(F)(F)F)ccc1Cl` (stereo not drawn), the growth inhibition is 88%.

Turning to `CCc1cc(=O)n(C)c(SC(C)C(=O)Nc2ccc(F)cc2)n1` (stereo not drawn), the growth inhibition stood at 94.5%.

In turn, `Nc1ncnc2c1c(-c1cnc3ccccc3c1)nn2CC1CCNCC1` gave a growth inhibition of 16.8%.

As for `Cc1ccc(S(=O)(=O)N2CCN(C(=O)c3cc(-c4ccccc4)n[nH]3)CC2)cc1`, the growth inhibition was found to be 88.6%.

With `O=C(NCCc1c[nH]c2ccccc12)c1cc2ccccc2oc1=O`, the growth inhibition is under 0%.

`Cc1cc(Nc2ccncc2)n2nc(C)c(-c3ccccc3Cl)c2n1` came in with a growth inhibition of 92.2%.

With `O=[N+]([O-])c1cn2c(n1)OC[C@@H](OCc1ccc(OC(F)(F)F)cc1)C2`, the growth inhibition is under 0%.

In turn, `Cc1cc(C)n2nc(C(=O)Nc3cc(C(F)(F)F)ccc3N3CCOCC3)nc2n1` yielded a growth inhibition of 68.5%.

In turn, `CCC(Sc1nc2ccccc2o1)C(=O)Nc1nccs1` (stereo not drawn) displayed a growth inhibition of 3.39%.

In turn, `FC(F)(F)c1ccc(N(c2cccnc2)C2CCN(c3ccc(C(F)(F)F)cn3)CC2)cc1` gave a growth inhibition of 90.5%.

In turn, `COc1ccc(-c2cncc3ccc(C(=O)NCCCn4ccnc4)nc23)cc1` registered a growth inhibition of 92.4%.

`CC(=O)NC[C@H]1CN(c2ccc(N3CCSCC3)c(F)c2)C(=O)O1` came in with a growth inhibition of under 0%.

With `CCc1nc2ccc(C(=O)NCc3ccc4c(c3)OCO4)cn2c1N(C)Cc1cccs1`, the growth inhibition is under 0%.

In turn, `COc1cccc(OCC(=O)c2ccc(Br)cc2)c1` registered a growth inhibition of under 0%.

The compound `CC(C)n1nc(-c2cc3c(Cl)cccc3[nH]2)c2c(N)ncnc21` came in with a growth inhibition of 15.9%.

The compound `O=C(NCc1cc(Cl)cc(Cl)c1)c1c(C(F)(F)F)nc2ccccn12` returned a growth inhibition of 9.63%.

Regarding `CC(=O)NCC1CN(c2ccc(-c3ccc(CO)cc3)c(F)c2)C(=O)O1` (stereo not drawn), the growth inhibition is 17.6%.

In the case of `Cc1ccc(-c2nc(CN(Cc3ccccn3)C(C)C)cs2)o1`, the growth inhibition was determined as 49.2%.

The compound `CS(=O)(=O)Cc1nc2ccccc2oc1=O` came in with a growth inhibition of under 0%.

Regarding `COc1ccc(Cl)cc1NC(=O)CN(C)C(=O)c1cnn(-c2ccccc2)n1`, the growth inhibition is 98.3%.

The compound `CCOc1ccccc1NC(C)C(=O)Nc1cc(C(F)(F)F)ccc1N1CCOCC1` (stereo not drawn) had a growth inhibition of 96.1%.

As to `CNC1C(OC2C(OC3C(O)C(O)C(N=C(N)N)C(O)C3N=C(N)N)OC(C)C2(O)C=O)OC(CO)C(O)C1O` (stereo not drawn), the growth inhibition is 8.51%.

For the compound `O=C(c1cc2ccccc2o1)N1CCN(Cc2ccc3c(c2)OCO3)CC1`, the growth inhibition is under 0%.

Compound `CC1COC2(CCN(c3nc(=O)c4cc(C(F)(F)F)cc([N+](=O)[O-])c4s3)CC2)O1` (stereo not drawn) showed a growth inhibition of under 0%.

Turning to `CC(C)/N=c1\cc2n(-c3ccc(Cl)cc3)c3ccccc3nc-2cc1Nc1ccc(Cl)cc1`, the growth inhibition is 94.1%.

In turn, `CCCn1c(NC(=O)c2ccc3ccccc3n2)nc2ccccc21` gave a growth inhibition of 85%.
